In the library only some 5.7% were active in any assay of this set; here they are far more common.
DAX1 inh-1: DAX1 (NR0B1) inhibitors on StAR promoter, primary screen, cell-based, luminescence, SF-1 (NR5A1), full-length DAX-1. inhibition, % at 6.8 µM. 370,000 compounds, 1.1% hits. HEK293T StAR-luciferase reporter, SF-1/DAX-1 repression relief. AID 652010, 2013;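 active means inhibition above the mean over all tested compounds plus 3 SD, cut at about 3.6% in these data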;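 further: 0% = DAX-1 cells with DMSO and 100% = cells lacking DAX-1 with DMSO; higher inhibition means more luminescence from relief of DAX-1 repression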
AHR activator: AHR activators, primary screen, cell-based, luminescence, luciferase reporter, human. Aryl hydrocarbon receptor (Homo sapiens), P35869. AHR-responsive luciferase reporter cells. activation, % at 5 µM. 320,000 compounds, 2.5% hits; in the data active means activation above about 47%;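 further: 0% = vehicle wells and 100% = reference agonist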
hcDAF12 agonist: H. contortus DAF-12 nuclear receptor activators, primary screen, cell-based, luminescence, HEK293, lit1-tk-luc reporter; 370,000 compounds, 1.4% hits; activation, % at 6.8 µM; HEK293 hcDAF-12 lit1-tk-luc reporter; 0% DMSO, 100% Δ7-dafachronic acid;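 active means activation above the mean of all tested compounds plus 3 SD, cut at about 5.5% in these data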;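 further: 100% = response to 3 µM Δ7-dafachronic acid high control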
DAX1 inh-2: DAX1 (NR0B1) inhibitors, primary screen, cell-based, HEK293, Gal4-DAX1, luciferase luminescence; Nuclear receptor subfamily 0 group B member 1 (Homo sapiens), P51843; HEK293 Gal4-DAX1 luciferase reporter; inhibition, % at 6.75 µM; 340,000 compounds, 0.99% hits; AID 504766, 2011;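 active means inhibition above the mean over all tested compounds plus 3 SD, cut at about 4.2% in these data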;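 further: 0% = DAX1-transfected cells with DMSO and 100% = empty-vector control cells with DMSO; inhibition shows as a rise in luminescence from relieved DAX1 repression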
Target sequence (P51843 207-470 limits assumed): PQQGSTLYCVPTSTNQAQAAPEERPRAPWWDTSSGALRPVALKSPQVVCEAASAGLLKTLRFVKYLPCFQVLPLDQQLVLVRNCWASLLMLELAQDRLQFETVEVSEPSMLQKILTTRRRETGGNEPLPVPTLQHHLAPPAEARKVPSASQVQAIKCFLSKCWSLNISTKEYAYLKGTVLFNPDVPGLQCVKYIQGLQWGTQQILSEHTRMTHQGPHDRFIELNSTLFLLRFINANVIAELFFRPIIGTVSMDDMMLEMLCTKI
ssDAF-12 act: S. stercoralis DAF-12 nuclear receptor activators, primary screen, cell-based, luminescence, HEK293, GRIP1 co-expression, lit1-tk-luc; HEK293 ssDAF-12/GRIP1 lit1-tk-luc reporter; % of 3 µM dafachronic acid response; activation, % at 6.8 µM; 370,000 compounds, 1% hits; AID 652126, 2013;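 active means activation above the mean over all tested compounds plus 3 SD, cut at about 0.9% in these data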;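 further: 0% = DMSO-only wells and 100% = 3 µM delta7-dafachronic acid wells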
hgDAF12 agonist: H. glycines DAF-12 receptor agonists, primary screen, cell-based, luminescence, HEK293, GAL4 fusion, UAS-luciferase; 370,000 compounds, 1.8% hits; AID 687014, 2013; HEK293 GAL4-hgDAF12 UAS-luciferase reporter, agonist luminescence; normalized to butyrate control; activation, % at 6.8 µM;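 active means activation above a cutoff set at the mean of all screened compounds plus 3 SD, cut at about 10% in these data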;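 further: 0% = DMSO wells and 100% = sodium butyrate wells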
* = called active by the depositor; . = not tested or not shown.

SMILES | DAX1 inh-1 | AHR activator | hcDAF12 agonist | DAX1 inh-2 | ssDAF-12 act | hgDAF12 agonist
Cn1cccc1/C=C1/C(=O)NC(=O)N(C(C)(C)C)C1=O | -1 | 1 | -1 | 4.8* | -1 | -2
C/C(=N\NC(=O)c1ccccc1)c1c(O)n(Cc2ccccc2)c(=O)[nH]c1=O | 1 | 8 | 3 | . | -1 | 11*
C/C(=N\Nc1cccc2ccccc12)c1c(O)n(Cc2ccccc2)c(=O)[nH]c1=O | -1 | 51* | 3 | -1 | 0 | -2
Cc1cc(C=O)c(C)n1C1CC1 | 0 | 0 | 0 | -1 | -1 | -4
CP(=O)(Nc1ccc(Cl)cc1)c1nc2c(s1)CCCC2 (stereo not given) | 0 | 70* | 1 | -2 | -2 | -3
CCOc1cc(/C=C2\C(=O)NC(=O)N(C)C2=O)cc([N+](=O)[O-])c1O | 0 | -2 | 0 | 13* | -2 | 4
CC(C)(C#CCCCCC#CC(C)(C)[N+](C)(C)C)[N+](C)(C)C | . | 2 | . | . | . | .
CCC1(CC)C(=O)NC(=O)N(c2ccccc2)C1=O | 1 | . | 0 | 0 | -1 | 2
COc1ccccc1N(CC(=O)NC1CCCCC1)C(=O)c1cnn(C(C)C)c1 | 0 | 0 | 3 | 0 | 1.3* | 0
Cc1nc2ccc(Cl)cc2c(=O)n1-c1cccc(Cl)c1 | -1 | 1 | -2 | 0 | -2 | 0
CC(C)c1ccc(NC(=O)CSc2nnc(OC(=O)N(C)C)n2C2CC2)cc1 | -2 | 0 | 2 | 0 | -1 | 0
O=C(c1ccc2c(c1)OCO2)C1CCCN(Cc2c(F)cccc2Cl)C1 (stereo not given) | -1 | 48* | -1 | 1 | -1 | 0
COc1ccc(CN2Cc3cc(-c4ccccc4)ccc3-n3nncc3C2)cc1 | -1 | . | -1 | . | -1 | 3
Fc1cccc(F)c1-c1nc(-c2ccc(Cl)cc2)no1 | 0 | 73* | 3 | 2 | 1.8* | 8
CCN(CC)c1ccc(/C=C2\C(=O)NC(=S)N(C)C2=O)o1 | 2 | 5 | 2 | 7.5* | 0 | 8
COC(=O)C1C(c2ccc(F)cc2)CC2CCC1N2C (stereo not given) | 0 | . | -1 | . | 0 | 2
Nc1c2c(nc3ccccc13)CCN(Cc1ccccc1)C2 | 0 | 20 | 6.1* | 1 | 0 | 4
C=CCc1ccc(OC)cc1 | 0 | -1 | 2 | 4.5* | -2 | 4
NC(Cc1ccc(Cl)cc1)c1csc(Nc2ccccn2)n1 (stereo not given) | -1 | . | 0 | . | -1 | 0
O=C(COc1ccc(Cl)cc1)N1CCN(C2CCCC2)CC1 | 0 | 2 | -2 | 0 | -1 | -1
COCC(C)OC(=O)c1c(N)n(Cc2ccco2)c2nc3ccccc3nc12 (stereo not given) | -1 | 63* | -1 | 0 | -1 | 1
COC(=O)C(O)(c1ccc(NC(=O)NC2CCCCC2)cc1)C(F)(F)F (stereo not given) | 2 | 0 | 1 | 1 | 1 | 11*
c1ccc2c(c1)[IH]c1ccccc1-2 | -5 | . | 0 | -3 | 0 | 0
N/C(=N\N=C\c1ccc(O)cc1O)N[N+](=O)[O-] | 0 | 1 | 0 | -1 | -1 | 0
C/C=C(\C)C(=O)N[C@@H](c1ccccc1)[C@@H](O)C(=O)O[C@H]1C[C@@]2(O)[C@@H](OC(=O)c3ccccc3)C3[C@](C)(C(=O)[C@H](O)C(=C1C)C2(C)C)[C@@H](O)C[C@H]1OC[C@@]31OC(C)=O (stereo not given in full) | -4 | 1 | -1 | -5 | -2 | -2
SMILES | DAX1 inh-1 | AHR activator | hcDAF12 agonist | DAX1 inh-2 | ssDAF-12 act | hgDAF12 agonist
COc1cc2c(cc1OC)-c1c3c(cc4c1[C@@H](C2)N(C)CC4)OCO3 | -1 | 55* | -1 | 2 | -2 | -5
COc1ccccc1N(CC(=O)NC1CCCC1)C(=O)c1cnn(C(C)C)c1 | -1 | 2 | -1 | 1 | -1 | -1
COc1ccc(-n2c(-c3ccc(C)cc3)nc3ccccc3c2=O)cc1 | 0 | 0 | -1 | 2 | -1 | 1
COc1ccc(CN2CCNCC2)cc1 | 0 | . | 1 | 1 | -1 | 1
NC(Cc1ccccc1)c1nc2ccccc2[nH]1 (stereo not given) | 0 | 8 | 2 | 2 | 0 | 1
COc1ccc(-n2nc(C(=O)NCC(=O)N3CCC4(CC3)OCCO4)c3ccccc3c2=O)cc1 | 1 | 1 | 5.8* | 1 | -1 | 8
CCOC(=O)c1c(N)n(Cc2ccco2)c2nc3ccccc3nc12 | 0 | 75* | -1 | 0 | -1 | -1
C1CCC(NC2CCCCC2)CC1 | 0 | 8 | -2 | 1 | -1 | 3
CC(=O)O[C@@]12CO[C@@H]1C[C@H](O)[C@@]1(C)C(=O)[C@H](O)C3=C(C)[C@@H](O)C[C@@](O)([C@@H](OC(=O)c4ccccc4)C12)C3(C)C (stereo not given in full) | 1 | -1 | 0 | 4.3* | -1 | 1
CC1CCCN(c2ccc(C(=O)N3CCC4(CC3)OCCO4)cc2[N+](=O)[O-])C1 (stereo not given) | 1 | 2 | -3 | -1 | -1 | -1
CC1(C)CN=C(Nc2nc3ccccc3s2)S1 | 3 | 25 | 5 | 3 | 1.5* | 10
Cc1cc(/C=C2\C(=O)NC(=O)N(c3cccc(Br)c3)C2=O)c(C)n1C | 0 | 11 | 0 | 2 | -1 | 0
Nc1c(C(=O)NCc2ccco2)c2nc3ccccc3nc2n1Cc1ccccc1 | -1 | 4 | 0 | 0 | -1 | -5
O=C(c1ccc(N2CCCCC2)c([N+](=O)[O-])c1)N1CCC2(CC1)OCCO2 | -1 | -1 | -1 | 5.1* | -2 | -1
C=CCn1c(O)c(C(CC)=NCc2ccco2)c(=O)[nH]c1=O | 0 | 2 | 0 | 4.9* | 0 | 0
O=C1C2CCN(CC2)C1Cc1ccc(OCc2ccccc2)cc1 (stereo not given) | 0 | 1 | 1 | -1 | -1 | 0
Cc1cc(/C=C2/C(=O)NC(=O)N(c3ccc(Br)cc3)C2=O)c(C)n1C | 0 | 26 | 5.9* | 3 | 0 | 3
COc1ccc(-c2nc3ccccc3c(=O)o2)cc1 | 2 | 12 | 5.9* | 0 | 0 | 6
NC(Cc1ccccc1)c1csc(Nc2ccccn2)n1 (stereo not given) | 2 | . | 4 | . | 0 | 11*

Screens from PubChem BioAssay.
